# Source: ChEMBL document CHEMBL3988442, “University of Dundee, Small-Polar-MMV Screening Library” (2021)
# For some assays here: Potency and affinity values are given separately.
# Tests used:
# Parameters in all cases: scale not given: direction of the effect not stated beside the values
# [1] = target: Protein translocase subunit SecA (Escherichia coli (strain K12)) (UniProt P10408); assay: Assay to Identify E. coli SecA ATPase Inhibitors; format: functional; details: 30 µM
# [2] = target: T1, Ubiquitin-activating enzyme e1, putative (Leishmania donovani (strain BPK282A1)) (UniProt E9BSI1); assay: Leishmania donovani Ubiquitin Activating Enzyme (LdE1); format: functional; details: 30 µM
# T1 sequence (whole entry): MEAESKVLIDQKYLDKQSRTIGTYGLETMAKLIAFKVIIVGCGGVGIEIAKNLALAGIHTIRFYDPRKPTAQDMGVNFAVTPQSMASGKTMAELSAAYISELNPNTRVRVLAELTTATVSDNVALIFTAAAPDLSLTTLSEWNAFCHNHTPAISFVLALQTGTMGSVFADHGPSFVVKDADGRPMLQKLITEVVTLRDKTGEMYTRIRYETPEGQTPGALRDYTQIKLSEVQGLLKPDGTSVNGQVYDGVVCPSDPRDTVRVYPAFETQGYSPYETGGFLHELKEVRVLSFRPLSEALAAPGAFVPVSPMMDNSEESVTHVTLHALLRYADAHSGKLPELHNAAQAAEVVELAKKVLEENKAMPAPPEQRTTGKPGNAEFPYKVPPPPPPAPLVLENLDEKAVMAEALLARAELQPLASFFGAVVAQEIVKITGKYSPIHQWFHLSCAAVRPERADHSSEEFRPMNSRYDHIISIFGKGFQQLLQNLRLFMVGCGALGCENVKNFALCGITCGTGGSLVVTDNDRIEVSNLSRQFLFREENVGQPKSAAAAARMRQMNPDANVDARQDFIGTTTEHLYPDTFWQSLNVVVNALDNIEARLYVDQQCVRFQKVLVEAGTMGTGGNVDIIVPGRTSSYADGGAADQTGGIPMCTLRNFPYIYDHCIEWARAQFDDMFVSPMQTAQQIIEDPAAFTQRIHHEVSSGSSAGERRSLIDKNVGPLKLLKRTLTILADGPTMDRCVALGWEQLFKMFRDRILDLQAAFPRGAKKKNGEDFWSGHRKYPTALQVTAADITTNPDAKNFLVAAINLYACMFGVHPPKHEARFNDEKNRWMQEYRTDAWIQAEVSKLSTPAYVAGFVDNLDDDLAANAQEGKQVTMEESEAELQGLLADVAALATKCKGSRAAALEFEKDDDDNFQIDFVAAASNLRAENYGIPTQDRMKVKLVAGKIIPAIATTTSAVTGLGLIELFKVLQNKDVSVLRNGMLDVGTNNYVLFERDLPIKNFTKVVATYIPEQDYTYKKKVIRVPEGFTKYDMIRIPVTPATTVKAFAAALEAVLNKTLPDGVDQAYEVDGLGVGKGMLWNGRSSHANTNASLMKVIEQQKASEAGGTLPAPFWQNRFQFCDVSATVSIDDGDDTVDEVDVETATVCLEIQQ
# [3] = target: Sialic acid-binding Ig-like lectin 9 (Homo sapiens) (UniProt Q9Y336); assay: Hs-Siglec9 ALPHAscreen SOP 20170721; details: 10 µM
# Chain of Sialic acid-binding Ig-like lectin 9 (Homo sapiens) (Q9Y336 whole entry): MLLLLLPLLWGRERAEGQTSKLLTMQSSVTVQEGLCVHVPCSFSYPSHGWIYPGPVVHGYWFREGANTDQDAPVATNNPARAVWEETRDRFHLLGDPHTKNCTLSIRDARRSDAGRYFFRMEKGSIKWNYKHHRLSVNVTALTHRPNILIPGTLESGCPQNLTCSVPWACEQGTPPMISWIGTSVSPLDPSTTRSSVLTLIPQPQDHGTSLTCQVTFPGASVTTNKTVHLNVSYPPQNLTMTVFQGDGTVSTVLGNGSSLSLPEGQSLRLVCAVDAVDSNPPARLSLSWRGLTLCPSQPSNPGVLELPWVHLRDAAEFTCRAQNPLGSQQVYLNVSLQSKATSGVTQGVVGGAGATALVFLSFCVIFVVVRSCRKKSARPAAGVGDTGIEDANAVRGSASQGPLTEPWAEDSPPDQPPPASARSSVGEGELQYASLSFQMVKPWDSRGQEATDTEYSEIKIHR
# [4] = test system: Trypanosoma cruzi; assay: Trypanosoma cruzi phosphomannomutase and mannose-1-phosphate guanylyltransferase assay; format: functional; details: 10 µM
# [5] = target: T2, Arginase-2, mitochondrial (Homo sapiens) (UniProt P78540); assay: in vitro enzyme assay to detect the production of urea directly proportional to the activity of Arginase II; format: functional; details: 33.3 µM; also: in the data most compounds retested in dose-response had high values
# T2 sequence (whole entry): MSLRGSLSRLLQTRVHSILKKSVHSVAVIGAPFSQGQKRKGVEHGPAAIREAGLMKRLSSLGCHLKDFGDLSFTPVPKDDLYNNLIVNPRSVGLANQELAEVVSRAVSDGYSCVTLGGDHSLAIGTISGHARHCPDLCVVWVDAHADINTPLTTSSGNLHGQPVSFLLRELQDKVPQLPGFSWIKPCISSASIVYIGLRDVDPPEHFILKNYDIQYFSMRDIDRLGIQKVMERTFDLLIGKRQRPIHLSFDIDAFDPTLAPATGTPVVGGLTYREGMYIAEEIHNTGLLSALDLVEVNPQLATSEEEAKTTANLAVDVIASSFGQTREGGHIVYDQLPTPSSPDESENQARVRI
# [6] = target: T3, Proteasome subunit beta (Trypanosoma cruzi) (UniProt O96673); assay: Trypanosoma cruzi proteasome chymotrypsin-like activity (TcProtChymo) assay.; also: in the data most compounds retested in dose-response had high values; format: functional; details: 9.37 µM
# T3 sequence (whole entry): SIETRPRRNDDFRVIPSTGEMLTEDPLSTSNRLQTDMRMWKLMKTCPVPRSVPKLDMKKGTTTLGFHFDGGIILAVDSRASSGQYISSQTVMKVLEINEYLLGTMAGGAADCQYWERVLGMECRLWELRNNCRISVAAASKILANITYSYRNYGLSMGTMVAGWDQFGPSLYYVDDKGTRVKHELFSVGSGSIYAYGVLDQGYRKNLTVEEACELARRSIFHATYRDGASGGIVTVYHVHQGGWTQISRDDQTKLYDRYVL
# [7] = organism: Homo sapiens; assay: To identify inhibition of the IFN signalling (Jak-Stat) pathway via expression of an eGFP reporter gene under the control of an IFN-stimulated response element (ISRE) containing MxA promoter.; format: functional; details: 30 µM
# [8] = target: T4, Tyrosyl-tRNA synthetase, putative (Trypanosoma cruzi (strain CL Brener)) (UniProt Q4DSP6); assay: Trypanosoma cruzi tyrosyl tRNA synthetase (TcYRS) _High Tyrosine SOP; format: functional; details: 30 µM; also: in the data most compounds retested in dose-response had high values
# T4 sequence (whole entry): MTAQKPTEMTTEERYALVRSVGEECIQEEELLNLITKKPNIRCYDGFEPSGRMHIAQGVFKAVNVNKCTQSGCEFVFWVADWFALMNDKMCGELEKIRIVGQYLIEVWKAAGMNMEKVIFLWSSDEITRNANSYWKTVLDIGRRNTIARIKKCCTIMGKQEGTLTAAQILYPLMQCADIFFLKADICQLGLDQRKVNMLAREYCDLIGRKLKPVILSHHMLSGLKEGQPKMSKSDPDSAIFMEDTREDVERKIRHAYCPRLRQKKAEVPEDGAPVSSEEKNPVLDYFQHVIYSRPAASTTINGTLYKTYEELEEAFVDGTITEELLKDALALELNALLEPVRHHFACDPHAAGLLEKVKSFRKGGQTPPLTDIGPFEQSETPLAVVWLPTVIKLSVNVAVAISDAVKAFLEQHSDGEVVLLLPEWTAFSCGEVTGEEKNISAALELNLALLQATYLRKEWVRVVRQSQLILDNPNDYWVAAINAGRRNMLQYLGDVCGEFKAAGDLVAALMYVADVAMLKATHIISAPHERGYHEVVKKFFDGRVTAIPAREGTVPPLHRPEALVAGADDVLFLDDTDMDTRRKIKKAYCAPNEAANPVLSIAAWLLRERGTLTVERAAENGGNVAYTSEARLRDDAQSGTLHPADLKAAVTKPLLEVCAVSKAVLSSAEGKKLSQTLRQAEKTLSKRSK
# [9] = target: T4, Tyrosyl-tRNA synthetase, putative (Trypanosoma cruzi (strain CL Brener)); assay: Trypanosoma cruzi tyrosyl tRNA synthetase (TcYRS) SOP; format: functional; details: 30 µM
# [10] = target: Chromo domain-containing protein 1 (Saccharomyces cerevisiae (strain ATCC 204508 / S288c) (Baker's yeast)) (UniProt P32657); assay: ScCHD-1 Enzyme Inhibition Assay; format: functional; details: 30 µM; also: in the data most compounds retested in dose-response had high values
# Chain of Chromo domain-containing protein 1 (Saccharomyces cerevisiae (strain ATCC 204508 / S288c) (Baker's yeast)) (P32657 whole entry, the tested form may be a part): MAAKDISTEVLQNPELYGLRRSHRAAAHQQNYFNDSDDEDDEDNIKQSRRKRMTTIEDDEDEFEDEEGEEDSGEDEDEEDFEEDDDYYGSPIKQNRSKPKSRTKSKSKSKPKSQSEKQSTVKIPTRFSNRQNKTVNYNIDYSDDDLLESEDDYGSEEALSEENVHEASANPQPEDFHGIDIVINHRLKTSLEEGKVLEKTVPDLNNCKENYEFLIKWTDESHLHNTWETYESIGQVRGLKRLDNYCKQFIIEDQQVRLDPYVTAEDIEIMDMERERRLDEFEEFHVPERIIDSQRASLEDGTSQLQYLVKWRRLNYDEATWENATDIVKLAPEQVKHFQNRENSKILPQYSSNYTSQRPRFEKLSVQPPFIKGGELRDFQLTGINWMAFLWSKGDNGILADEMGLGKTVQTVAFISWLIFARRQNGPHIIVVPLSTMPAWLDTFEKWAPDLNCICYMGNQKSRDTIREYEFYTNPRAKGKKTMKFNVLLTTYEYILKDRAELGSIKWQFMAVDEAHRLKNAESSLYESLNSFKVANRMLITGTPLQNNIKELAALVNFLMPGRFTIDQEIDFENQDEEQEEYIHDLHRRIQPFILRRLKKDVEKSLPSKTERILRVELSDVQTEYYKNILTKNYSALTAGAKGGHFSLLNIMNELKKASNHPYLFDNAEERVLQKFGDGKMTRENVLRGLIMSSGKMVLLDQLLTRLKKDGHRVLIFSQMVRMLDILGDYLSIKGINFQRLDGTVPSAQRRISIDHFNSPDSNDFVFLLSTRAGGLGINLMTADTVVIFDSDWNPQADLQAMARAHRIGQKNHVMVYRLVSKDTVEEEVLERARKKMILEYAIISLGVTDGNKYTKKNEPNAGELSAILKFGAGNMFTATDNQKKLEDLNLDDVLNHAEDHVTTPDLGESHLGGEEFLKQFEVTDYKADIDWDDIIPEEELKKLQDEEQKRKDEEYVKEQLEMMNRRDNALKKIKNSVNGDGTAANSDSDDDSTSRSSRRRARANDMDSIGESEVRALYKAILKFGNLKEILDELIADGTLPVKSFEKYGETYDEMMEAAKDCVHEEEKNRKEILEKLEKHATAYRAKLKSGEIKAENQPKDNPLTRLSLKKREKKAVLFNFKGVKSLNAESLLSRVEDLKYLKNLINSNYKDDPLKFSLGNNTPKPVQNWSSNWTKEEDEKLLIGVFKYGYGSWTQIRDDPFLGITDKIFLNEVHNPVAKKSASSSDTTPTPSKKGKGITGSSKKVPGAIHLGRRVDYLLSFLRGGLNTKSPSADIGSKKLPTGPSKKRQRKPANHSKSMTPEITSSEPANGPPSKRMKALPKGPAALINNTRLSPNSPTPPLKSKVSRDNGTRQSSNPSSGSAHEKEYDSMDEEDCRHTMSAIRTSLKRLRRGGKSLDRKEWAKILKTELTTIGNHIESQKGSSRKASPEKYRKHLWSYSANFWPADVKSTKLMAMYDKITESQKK
# Chain of Protein translocase subunit SecA (Escherichia coli (strain K12)) (P10408 whole entry): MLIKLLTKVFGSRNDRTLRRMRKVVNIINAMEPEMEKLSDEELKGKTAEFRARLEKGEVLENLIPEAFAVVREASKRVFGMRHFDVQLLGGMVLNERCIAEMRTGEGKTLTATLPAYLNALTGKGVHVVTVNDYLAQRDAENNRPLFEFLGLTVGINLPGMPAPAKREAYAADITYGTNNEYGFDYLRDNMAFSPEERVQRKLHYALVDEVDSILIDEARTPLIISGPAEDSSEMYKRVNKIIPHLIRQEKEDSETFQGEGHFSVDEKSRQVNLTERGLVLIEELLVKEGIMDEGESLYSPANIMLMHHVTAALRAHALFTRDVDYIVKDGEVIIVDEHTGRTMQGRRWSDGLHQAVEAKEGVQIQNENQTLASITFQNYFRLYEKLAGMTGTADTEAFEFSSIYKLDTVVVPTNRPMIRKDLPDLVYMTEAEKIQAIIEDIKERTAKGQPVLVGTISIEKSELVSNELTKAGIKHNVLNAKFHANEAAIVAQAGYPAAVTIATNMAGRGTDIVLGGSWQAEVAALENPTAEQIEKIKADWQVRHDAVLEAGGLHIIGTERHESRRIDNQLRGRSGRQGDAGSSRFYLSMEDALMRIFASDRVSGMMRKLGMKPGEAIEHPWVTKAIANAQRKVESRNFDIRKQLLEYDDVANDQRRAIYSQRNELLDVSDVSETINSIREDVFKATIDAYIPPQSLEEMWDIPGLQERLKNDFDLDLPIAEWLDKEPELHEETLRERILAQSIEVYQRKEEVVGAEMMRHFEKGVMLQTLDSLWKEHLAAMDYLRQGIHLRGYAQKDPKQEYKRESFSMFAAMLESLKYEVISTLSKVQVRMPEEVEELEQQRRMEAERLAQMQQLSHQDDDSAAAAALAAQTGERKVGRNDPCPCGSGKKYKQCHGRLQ
Structure (SMILES),Percent Effect [1] [%],Percent Effect [2] [%],Percent Effect [3] [%],Percent Effect [4] [%],Percent Effect [5] [%],Percent Effect [6] [%],Percent Effect [7] [%],Percent Effect [8] [%],Percent Effect [9] [%],Percent Effect [10] [%]
CN(C)CC1CN(Cc2coc(-c3cccs3)n2)CCO1 (stereo not given),-1.09,13.3,-3.06,-2.41,2.22,11.8,15.3,-0.526,5.13,-10.9
CN1CCC/C1=N\S(=O)(=O)c1ccc(NC(=O)CCc2cccs2)cc1,2.31,20.8,5.99,2.05,12.1,5.79,16.7,7.84,28.2,-8.39
CC(C)C(NC(=O)N1CCN(c2ccc(Cl)cc2)CC1)C(=O)NC1CC1 (stereo not given),-5.57,5.41,7.5,2.23,-3.15,16.4,21.7,4.79,19.5,-1.96
N#Cc1ccccc1C(=O)N1C[C@H](CO)C[C@H](CN2CCCC2)C1,-4.41,-54,7.55,6.69,16.4,5.65,-3.94,2.66,9.76,-1.92
COC(=O)c1cccn1C1CCN(CC(=O)NC2CCCCC2)CC1,-0.883,15.6,8.78,-1.31,3.07,13.5,2.4,9.8,21.2,-5.06
COCCc1noc(CNC2CCSC2)n1 (stereo not given),-5.2,5.41,11.7,7.66,1.75,9.93,-4.93,5.85,17.1,-3.46
CN1CC(c2ccccc2)CC2(CCN(CC(=O)N(C)C)CC2)C1 (stereo not given),-6.25,5.41,9.32,8.44,-3.85,9.42,-25,1.6,17.1,-2.37
NCc1cn(-c2ccccc2C(=O)NCc2cccc(Cl)c2)cn1,0.846,9.33,-1.67,-7.3,1.33,6.4,-3.19,3.17,12.5,-24.5
Cc1cnn(C2CCCN(C(=O)c3sccc3-n3cnnn3)C2)c1 (stereo not given),-2,7.69,-3.12,-5.54,2.46,7.93,33.8,5.26,10.8,3.04
CN(C)CC(=O)N1CCC2(CC1)COC(COc1ccccn1)C2 (stereo not given),-4.97,6.49,-5.49,2.82,-4.86,12.3,-11.4,5.79,12.8,-0.892
CC(O)CN1CCC(CNCc2ccccc2Br)CC1 (stereo not given),-0.126,10.3,-8.9,11.4,1.23,10.2,8.18,4.31,20.5,-5.01
Fc1cccnc1CN1CCCCC1c1ccn2ccnc2n1 (stereo not given),-5.06,22.7,-2.65,1.77,-1.33,11.8,14,8.47,22.5,-27.9
COCCc1noc(CN2CCOC(Cn3nc(C)cc3C)C2)n1 (stereo not given),-2.32,10.4,14.5,6.72,8.4,-7.89,7.1,4.9,18.8,-6.59
CC(C)C(=O)N1CCC2(CCCN(CCOc3ccccc3)C2)C1 (stereo not given),-6.57,1.3,-1.94,-3,1.83,1.63,7.35,2.9,10,11.6
CN(C)C(=O)N1C[C@H]2CCC[C@@]2(COc2ccccn2)C1,-6.8,6.49,-3.98,-4.58,-6.07,10.9,6.85,-0.526,5.13,-2.37
CCc1cc(O)nc(C2CCCN2C(=O)c2cc(C)no2)n1 (stereo not given),-0.0921,17.3,-12.2,-2.76,-2.65,11.3,20.5,-2.12,5,-14.2
CN(C)C[C@@H]1C[C@@H]2CN(C(=O)c3ccoc3)CC[C@@H]2N1CC1CC1,-7.24,11.7,1.31,-6.19,0.913,0.429,11.2,-4.83,-2.5,-4.24
CC(=O)N1C[C@@H](c2ccsc2)[C@@H]2CN(Cc3ccccc3)CC[C@@H]21,-3.48,12,0.781,1.77,0.885,12.2,12.3,10.6,7.5,-25.4
Cc1cnc(CN2CCCC2c2noc(C)n2)cn1 (stereo not given),-3.01,-2.67,-1.58,0.602,0.444,14.5,-11.3,11.1,12.8,-6.87
CCOCC1CC2(CCN(C(=O)c3ccccn3)CC2)CO1 (stereo not given),-5.71,-1.3,4.48,-0.876,-3.64,9.44,-3.04,1.58,2.56,-2.76
Cc1ccc(C(=O)NCCNc2ncccc2C#N)c(=O)[nH]1,-1.94,5.2,-3.54,-8.77,-15,15.3,17.6,6.86,7.06,-7.29
CN(Cc1ccccc1)CC(O)Cn1cnc2c(cnn2C)c1=O (stereo not given),-1.52,17.9,-4.11,4.79,2.46,10.5,-1.98,7.18,22.9,-3.86
COc1ncccc1CNC(=O)c1cccnc1O,-1.81,12.8,-3.2,5.35,1.23,8.79,-10.7,11,22.9,-2.93
